MEKK3 PB1 HTS – modulators of MEKK3-MEK5 PB1 binding, primary screen, biochemical, wildtype MEKK3, multiplex bead flow cytometry, Alexa488-MEK5; Mitogen-activated protein kinase kinase kinase 3 (Homo sapiens), Q99759; bead-based flow cytometry, Alexa488-MEK5 binding to MEKK3; actives lie on both sides; 0 = blocked by unlabeled MEK5, 100 = vehicle; binding response (% of control), % at 10 µM; 290,000 tested, 1.4% active;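 active means binding response more than 3 SD above or below the average of its plate-row segment, actives on both sides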;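 further: Alexa488 bead fluorescence after subtracting the streptavidin-only scavenger bead signal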
MEKK2wt PB1 HTS – modulators of MEK5 binding to wildtype MEKK2, primary screen, biochemical, multiplex bead flow cytometry, Alexa488-MEK5 | Mitogen-activated protein kinase kinase kinase 2 (Homo sapiens), Q9Y2U5 | Alexa488-MEK5 binding to MEKK2 WT; actives lie on both sides | binding response (% of control), % at 10 µM | 290,000 tested, 1.1% active | AID 1531, 2009; in the data active means binding response below about 67% or above about 130%
MEKK2mut PB1 HTS – MEK5 binding signal on mutant MEKK2 PB1, primary screen, biochemical, multiplex bead flow cytometry, Alexa488-MEK5 | percent response, % at 10 µM | Alexa488-MEK5 binding to MEKK2 mutant | AID 1530, 2009 | 290,000 tested, 0.35% active; in the data active means percent response above about 24%, passing the limit was not always enough
VLA-4 inh – inhibition in human VLA-4 binding assay, primary screen, VLA-4 allosteric modulator project, MLPCN library, flow cytometry, VLA-4 expressing cells; Integrin alpha-4 (Homo sapiens), P13612; inhibition, % (about 7 µM as worked out from the volumes in the protocol); ligand binding flow cytometry; 330,000 tested, 0.2% active; in the data active means inhibition above about 50%
VLA-4 mod pick – retest of VLA-4 allosteric modulators, confirmation, cell-based, cherry-picked plates, U937, HUTS-21 LIBS antibody. shares compounds with VLA-4 inh. U937 cells, HUTS-21 LIBS mAb binding, flow cytometry; LDV ligand present at threefold Kd. inhibition, % at 6.7 µM. 1,300 tested, 2% active. AID 2813, 2010; in the data active means inhibition above about 40%;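 further: 0% = ligand without compound and 100% = no ligand background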
Active calls of the source: *; i = inactive; . = not tested or not shown. An excerpt weighted towards active compounds, which were near 2.2% of everything screened.

SMILES	MEKK3 PB1 HTS	MEKK2wt PB1 HTS	MEKK2mut PB1 HTS	VLA-4 inh	VLA-4 mod pick
Cc1nnc(NC(=O)CSc2ccc3nnc(-c4cccnc4)n3n2)s1	95	93	-4	54*	3
CCCNC(=O)c1ccccc1NC(=O)COc1ccc(OC)cc1	114	110	7	.	-9
CCCCCCOc1ccc(N2C(=O)CC(N3CCC(C(=O)OCC)CC3)C2=O)cc1 (centres undefined)	105	103	3	-10	-3
Cc1ccccc1-c1nc2cc(Cl)ccc2c(=O)o1	105	104	3	40	-15
O=C(NC1CCCC1)C(c1cccnc1)N(Cc1ccccc1)C(=O)c1csnn1 (centres undefined)	100	102	1	3	.
Cc1ccc2nc(-c3ccccc3)cc(C(=O)N(C)CC(=O)Nc3ccccc3Br)c2c1	.	.	.	10	.
COc1ccc(NC(=O)CSc2nc(N)c(C#N)cc2C#N)cc1	98	101	4	-30	.
O=S(=O)(c1ccccc1)N1CCN(C(=S)Nc2ccccc2)CC1	103	109	4	7	.
Cc1cc(C)cc(C(=O)Oc2coc(CSc3nnc(NC(=O)C4CC4)s3)cc2=O)c1	109	120	29	12	.
COc1ccc(C(=O)NC(C)c2nnc(SCC(=O)Nc3nc4ccccc4s3)n2C)cc1 (centres undefined)	.	.	.	-10	4
Nc1nc(=S)c2[nH]cnc2[nH]1	.	.	.	57*	-2
O=c1cc(C(F)(F)F)nc(-n2[nH]c3c(c2=O)CCCC3)[nH]1	112	106	4	50*	-5
COC(=O)C1=C(C(=O)OC)[C@@H]2N(C)c3ccccc3[C@@]23C[C@@H](C(=O)OC)N=C3N1	95	93	2	-2	.
Cc1ccc(-c2nn3c(-c4ccco4)nnc3c3ccccc23)cc1S(=O)(=O)NCC1CCCO1 (centres undefined)	121	119	6	39	3
c1ccc(-c2sc3ccccc3c2-c2ccc(OCCN3CCCCC3)cc2)cc1	.	.	.	17	-8
COC(=O)c1ccc(-n2c(C)cc(C(=O)CSc3ccc(NC(C)=O)cc3)c2C)cc1	97	105	1	40	-4
COc1ccc(C(=O)NCc2cccnc2)cc1C(=O)NCc1cccnc1	.	.	.	56*	-1
COc1ccc(Br)cc1S(=O)(=O)n1c([N+](=O)[O-])cnc1C	99	101	1	45	-13
O=C(c1cc(-c2ccc(Br)cc2)nc2ccccc12)N1CCN(c2ccccc2O)CC1	.	.	.	5	-10
O=C(CCSCc1ccccc1F)NCCc1ccccc1	104	97	-1	11	.
Fc1ccccc1NC(=S)Nn1cnnc1	100	100	2	5	.
CCOc1ccc(OCCNC(=O)c2oc3ccccc3c2COC)cc1	.	.	.	5	.
O=C(Nc1ccc(-c2n[nH]c(=S)o2)cc1)c1ccccc1Cl	104	108	13	-4	.
COc1ccc(NC(=O)Nc2cccc3c2O[C@H](CN(C)C(=O)NC(C)C)[C@@H](C)CN([C@H](C)CO)C3=O)cc1	.	.	.	8	.
CCOCCCNc1nc2c(C)cccn2c(=O)c1/C=C1\SC(=S)N(CC(C)C)C1=O	.	.	.	i	.
SMILES	MEKK3 PB1 HTS	MEKK2wt PB1 HTS	MEKK2mut PB1 HTS	VLA-4 inh	VLA-4 mod pick
CCOc1ccc(NC(=O)c2c3c(nc4ccccc24)CCC3)cc1	95	92	-5	30	.
C=CCSc1nc2c(C(=O)OCC)nnn2c2ccccc12	103	99	4	-7	.
O=C(c1cccc([N+](=O)[O-])c1)c1ccc2[nH]c(=O)[nH]c2c1	101	96	-4	20	.
COc1ccc2cc3cc(C(=O)Nc4cc(OC)c(OC)c(OC)c4)oc3nc2c1	93	98	1	-7	.
O=C(c1cc(-c2ccccc2Cl)nc2ccc(Br)cc12)N1CCN(c2ccccn2)CC1	92	88	-9	-3	.
COCCNC(=O)/C(C#N)=C/c1ccc(O)cc1	86	80	-22	2	-1
COCCNC(=O)/C(C#N)=C/c1cccc(/C=C(\C#N)C(=O)NCCOC)c1	104	104	-1	50*	21
O=C(CC(Nc1cccc(Cl)c1Cl)C(=O)O)c1ccccc1 (centres undefined)	123	111	1	0	.
COc1ccc(C(=O)N(CCc2ccccc2)Cc2ccccc2)c(OC)n1	102	102	0	42	3
COc1cc(C)nc(-n2nc(C)cc2OC)n1	96	101	2	-8	0
CN1CCN(C(=O)c2ccc(-c3cccs3)s2)CC1	99	101	-1	9	.
CC(C)(C)OC(=O)N/N=C/c1ccc(Br)cc1	87	97	-1	50*	0
CC1(C)CC(CCNC(=O)CCl)(c2ccccc2)CCO1 (centres undefined)	101	100	1	10	.
COc1ccc(N2CCOCC2)c(NC(=O)c2cccs2)c1	101	101	-3	26	.
Cc1cc(/C=N\NC(=O)c2cccs2)c(C)n1-c1ccc2ncccc2c1	98	98	-2	93*	0
O=C(CSC(=S)N1CCOCC1)Nc1ncc2c(n1)CC(c1ccco1)CC2=O (centres undefined)	113	113	14	-6	.
COc1ccc([C@H]2C(C(=O)O)=C[C@@H](C(C)(C)C)N2S(=O)(=O)c2ccc(C)cc2)cc1OC	.	.	.	40	1
CC(=O)Nc1cccc(/C(C)=N/NC(=O)c2ccc3c(c2)OCO3)c1	99	102	6	1	.
CC(=O)NN1C(=O)/C(=C2/Sc3ccccc3N2C)SC1=S	99	98	-1	42	13
COc1ccc(C(C(=O)NC(C)(C)C)N(C(=O)CCC(=O)Nc2cc(C)on2)c2cccc(C)c2C)cc1 (centres undefined)	101	91	-7	0	.
CCOc1ccc2[nH]c(C(=O)N/N=C/c3ccc(OC)cc3)cc2c1	100	97	-1	56*	34
Cc1cccc(N2CC(C(=O)Nc3nnc(SCC(=O)NCC4CCCO4)s3)CC2=O)c1 (centres undefined)	101	96	6	-7	.
CCOC(=O)C1CCN(C2CC(=O)N(c3ccc(OCC)cc3)C2=O)CC1 (centres undefined)	104	99	0	-11	-6
CC(C)(C)OC(=O)C[C@H]1C/C=C\C[C@@H](CC(=O)N(CCO)Cc2ccccc2)C(=O)N[C@H](Cc2ccccc2)COC1=O	.	.	.	8	.

From PubChem BioAssay
